# Test results: PubChem BioAssay (NCATS)
# Values joined by “and” are separate entries in the source; they are usually repeats but may differ in a detail not shown here. Equal values may be shown once. Inconclusive results are not listed. Entries that show only a call come without a potency. Unmarked numbers belong to inactive results. Active and inactive are the calls of the source. Unless noted, calls follow the shape of the dose curve; as a rule, active = well fitted curve in the direction sought with a large enough effect; inconclusive = small, poorly fitted or top-dose-only effect, or another doubt; inactive = no such curve, though single readings can be large; an effect the other way counts as inactive or inconclusive.
# Experiments:
# [1] = biological target: Cellular tumor antigen p53 (Homo sapiens) (UniProt P04637); assay: Primary qHTS for small molecule compounds that upregulate eGFP-tagged delta133p53alpha (in N-terminal) cells. (AID 2060322); conditions: NCI-H358 eGFP-delta133p53alpha fluorescence, 24 h; activation: hits give high values; also: nearly all actives have a fitted effect of over 75% in size; also: potency is read from the fitted curve at half-maximal effect;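 as to activation: cells pre-induced with doxycycline then dosed without doxycycline; series mostly up to about 56 µM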
# Procedure, shortened: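 NCI-H358 cells pre-induced 24 h with 10 ng/ml doxycycline for eGFP-delta133p53alpha, plated dox-free and exposed 24 h at 37C to titrated compounds. Fixed, Hoechst-stained; gated GFP peak intensity by laser scanning cytometry, normalized to DMSO (0%) and 57.5 uM 5-azacytidine (100%).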
# [2] = biological target: Aldehyde dehydrogenase, mitochondrial (Homo sapiens) (UniProt P05091); assay: qHTS for Inhibitors of the Aldehyde Dehydrogenase Family (ALDH2) Confirmatory screens (AID 2061303; active = well fitted inhibition curve with a large enough effect; title and protocol of this record describe different tests; also: nearly all actives have a fitted effect of over 45% in size; also: potency is read from the fitted curve at half-maximal effect)
# [3] = qHTS for Inhibitors of the Aldehyde Dehydrogenase Family (ALDH1A2, ALDH1A3, ALDH2, ALDH3A1) (AID 2061307); also: nearly all actives have a fitted effect of over 50% in size; as to potency: test system not described further here; potency is read from the fitted curve at half-maximal effect
# [4] = biological target: Aldehyde dehydrogenase, mitochondrial (Homo sapiens) (UniProt P05091); assay: qHTS for Inhibitors of the Aldehyde Dehydrogenase Family (ALDH2) Primary screen (AID 2061308); also: nearly all actives have a fitted effect of over 55% in size; also: potency is read from the fitted curve at half-maximal effect
# [5] = biological target: Retinaldehyde dehydrogenase 3 (Homo sapiens) (UniProt P47895); assay: qHTS for Inhibitors of the Aldehyde Dehydrogenase Family (ALDH1A3) Confirmatory screens (AID 2061311); also: nearly all actives have a fitted effect of over 60% in size; also: potency is read from the fitted curve at half-maximal effect
# [6] = biological target: Retinal dehydrogenase 2 (Homo sapiens) (UniProt O94788); assay: qHTS for Inhibitors of the Aldehyde Dehydrogenase Family (ALDH1A2) Confirmation screens (AID 2061314); also: nearly all actives have a fitted effect of over 65% in size; also: potency is read from the fitted curve at half-maximal effect
# [7] = biological target: Retinaldehyde dehydrogenase 3 (Homo sapiens) (UniProt P47895); assay: qHTS for Inhibitors of the Aldehyde Dehydrogenase Family (ALDH1A3) Primary screen (AID 2061315); also: potency is read from the fitted curve at half-maximal effect
# [8] = biological target: Aldehyde dehydrogenase 1A1 (Homo sapiens) (UniProt P00352); assay: qHTS for Inhibitors of the Aldehyde Dehydrogenase Family (ALDH1A1) Confirmatory screens (AID 2061316); also: nearly all actives have a fitted effect of over 65% in size; also: potency is read from the fitted curve at half-maximal effect
# [9] = biological target: Retinaldehyde dehydrogenase 3 (Homo sapiens) (UniProt P47895); assay: qHTS for Inhibitors of the Aldehyde Dehydrogenase Family (ALDH1A3) Validation screen (AID 2061312); also: nearly all actives have a fitted effect of over 45% in size
# [10] = BET inhibitor-based combinations targeting novel dependencies in MECOM-rearranged (r) AML: SET-2 cell line (AID 2202231); conditions: SET-2 AML cells viability, CellTiter-Glo luminescence, 48 h; viability: hits give low values, concentration not given here; also: nearly all actives have a fitted effect of over 35% in size; also: potency is read from the fitted curve at half-maximal effect
# Procedure, shortened: (§1)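 A 48 hr incubation preceded viability reading by CellTiter-Glo, with 15 min room-temperature development. Dose series had 11 points; normalization used DMSO and empty wells; AUC was computed and mean-centered per line as Z-AUC.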
# [11] = BET inhibitor-based combinations targeting novel dependencies in MECOM-rearranged (r) AML: OCI-AML3 cell line (AID 2202232); conditions: Potency: OCI-AML3 viability; also: nearly all actives have a fitted effect of over 35% in size; also: potency is read from the fitted curve at half-maximal effect
# Procedure, shortened: as §1
# [12] = BET inhibitor-based combinations targeting novel dependencies in MECOM-rearranged (r) AML: MV-4-11 cell line (AID 2202233); also: nearly all actives have a fitted effect of over 45% in size; also: potency is read from the fitted curve at half-maximal effect
# Procedure, shortened: (§2)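 Each compound is tested in an 11-point concentration series against 500 seeded cells/well for 48 hr. The luminescent viability signal is normalized to DMSO and blank wells, then reduced to AUC and a cell-line-centred Z-AUC.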
# [13] = BET inhibitor-based combinations targeting novel dependencies in MECOM-rearranged (r) AML: HNT-34 cell line (AID 2202234); also: nearly all actives have a fitted effect of over 35% in size; also: potency is read from the fitted curve at half-maximal effect
# Procedure, shortened: as §2
# [14] = BET inhibitor-based combinations targeting novel dependencies in MECOM-rearranged (r) AML: AML-191 cell line (AID 2202236; also: nearly all actives have a fitted effect of over 35% in size; also: potency is read from the fitted curve at half-maximal effect)
# Procedure, shortened: as §1
# [15] = BET inhibitor-based combinations targeting novel dependencies in MECOM-rearranged (r) AML: AML-194 cell line (AID 2202237; also: nearly all actives have a fitted effect of over 40% in size; also: potency is read from the fitted curve at half-maximal effect)
# Procedure, shortened: as §1
# [16] = BET inhibitor-based combinations targeting novel dependencies in MECOM-rearranged (r) AML: UCSD-AML1 cell line (AID 2202235); also: nearly all actives have a fitted effect of over 40% in size; also: potency is read from the fitted curve at half-maximal effect
# Procedure, shortened: as §2
# Sequence of Cellular tumor antigen p53 (Homo sapiens) (P04637 whole entry, looked up): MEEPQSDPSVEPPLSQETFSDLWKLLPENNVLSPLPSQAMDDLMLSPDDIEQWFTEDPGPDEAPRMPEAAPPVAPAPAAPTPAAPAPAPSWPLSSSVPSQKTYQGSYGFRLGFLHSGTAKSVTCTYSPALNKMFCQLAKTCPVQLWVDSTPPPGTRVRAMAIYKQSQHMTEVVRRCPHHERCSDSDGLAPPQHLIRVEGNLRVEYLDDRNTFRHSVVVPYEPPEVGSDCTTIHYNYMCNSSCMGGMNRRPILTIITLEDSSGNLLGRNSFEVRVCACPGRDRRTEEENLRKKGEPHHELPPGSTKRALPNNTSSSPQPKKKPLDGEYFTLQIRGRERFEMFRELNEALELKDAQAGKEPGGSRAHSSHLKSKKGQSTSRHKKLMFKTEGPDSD
compound,measurement,setting,value
CC/C=C\[C@H](O)[C@H](O)C1=C(C)C(=O)[C@]2(O1)C(=O)N[C@@](O)(C(=O)c1ccccc1)[C@@H]2O,activation,[1],-14.5%
same,Potency,[2],inactive
same,Potency,[3],inactive
same,Potency,[4],inactive
same,Potency,[5],inactive
same,Potency,[6],inactive
same,Potency,[7],inactive
Oc1ccc(CC2NCCc3cc(O)c(O)cc32)cc1 (stereo not given),activation,[1],-12.9%
same,Potency,[2],inactive
same,Potency,[3],inactive
same,Potency,[4],inactive
same,Potency,[5],inactive
same,Potency,[6],inactive
same,Potency,[8],inactive
CNC(=O)Nc1ccc(OC)c(NC(=O)NC(=O)c2cc(F)c(F)cc2Cl)c1,activation,[1],-5.67%
same,Potency,[2],inactive
same,Potency,[3],inactive
same,Potency,[4],inactive
same,Potency,[5],inactive
same,Potency,[7],28.2 µM (active)
same,Potency,[8],inactive
COc1cc2nc(N3CCCC3)nc(NCCCCCN3CCCC3)c2cc1OC,Potency,[1],30.6 µM (active)
same,Potency,[2],inactive
same,Potency,[3],inactive
same,Potency,[4],inactive
same,Potency,[9],inactive
same,Potency,[6],inactive
same,Potency,[7],inactive
O=C(NCCN1CCN(c2cccc3ccc(O)cc23)CC1)c1ccc(F)cc1,activation,[1],-8.04%
same,Potency,[2],inactive
same,Potency,[3],15.8 µM (active)
same,Potency,[4],inactive
same,Potency,[5],5.04 µM (active)
same,Potency,[6],inactive
same,Potency,[8],10.1 µM (active)
O=C(O)c1n[nH]c2c1C[C@H]1C[C@@H]21,activation,[1],-8.11%
same,Potency,[2],inactive
same,Potency,[3],inactive
same,Potency,[4],inactive
same,Potency,[5],inactive
same,Potency,[6],inactive
same,Potency,[7],inactive
same,Potency,[8],inactive
CC(C)c1c(-c2cnn(C(C)(C)C)c2)nc2c(C#N)c[nH]n2c1=O,activation,[1],11.2%
same,Potency,[2],inactive
same,Potency,[3],inactive
same,Potency,[4],inactive
same,Potency,[5],inactive
same,Potency,[7],inactive
same,Potency,[8],inactive
C/C(=N\N=C(N)N)c1cc(NC(=O)CCCCCCCCC(=O)Nc2cc(/C(C)=N/N=C(N)N)cc(/C(C)=N/N=C(N)N)c2)cc(/C(C)=N/N=C(N)N)c1,Potency,[1],26.9 µM (active)
same,Potency,[2],inactive
same,Potency,[3],inactive
same,Potency,[4],inactive
same,Potency,[5],inactive
same,Potency,[7],inactive
same,Potency,[8],inactive
N#Cc1ccc(O[C@@H]2c3ccccc3C[C@H]2N2CCC[C@@H](N)C2)c(Cl)c1,Potency,[1],30.1 µM (active)
same,Potency,[2],inactive
same,Potency,[3],inactive
same,Potency,[4],inactive
same,Potency,[5],inactive
same,Potency,[6],inactive
same,Potency,[7],inactive
COC(=O)N1CC2(CC2)C[C@H](C(=O)NO)[C@H]1C(=O)N1CCN(c2ccccc2)CC1,activation,[1],12.6%
same,Potency,[2],inactive
same,Potency,[3],inactive
same,Potency,[4],inactive
same,Potency,[5],inactive
same,Potency,[6],inactive
same,Potency,[8],inactive
same,viability,[10],112%
same,Potency,[11],inactive
same,Potency,[12],inactive
same,Potency,[13],inactive
same,Potency,[14],inactive
same,Potency,[15],inactive
C=C1CC[C@@H]2[C@](C)(CO)[C@H](O)CC[C@@]2(C)[C@@H]1CC(=O)C1=CCOC1=O,activation,[1],9.16%
same,Potency,[2],inactive
same,Potency,[3],inactive
same,Potency,[4],inactive
same,Potency,[5],inactive
same,Potency,[6],inactive
same,Potency,[8],inactive
CC(O)(C#Cc1ccc2c(c1)N(c1nc(N)ncc1Cl)CC2)c1nccs1 (stereo not given),activation,[1],-1.22%
same,Potency,[2],inactive
same,Potency,[3],inactive
same,Potency,[4],inactive
same,Potency,[5],inactive
same,Potency,[6],inactive
same,Potency,[7],inactive
same,Potency,[16],inactive
O=C(CCCCCCNC(=O)c1cnc(N(c2ccccc2)c2ccccc2)nc1)NO,activation,[1],7.34%
same,Potency,[2],inactive
same,Potency,[3],inactive
same,Potency,[4],inactive
same,Potency,[5],inactive
same,Potency,[8],inactive
same,Potency,[10],6.61 µM (active)
same,Potency,[11],5.9 µM (active)
same,Potency,[12],2.35 µM (active)
same,Potency,[13],7.42 µM (active)
same,Potency,[16],7.42 µM (active)
same,Potency,[14],7.42 µM (active)
same,Potency,[15],9.34 µM (active)
COc1cccc(OC)c1C(=O)N[C@@H]1C(=O)N2[C@@H]1SC(C)(C)[C@@H]2C(=O)O,activation,[1],-33.3% and -3%
same,Potency,[2],inactive
same,Potency,[3],inactive
same,Potency,[4],inactive
same,Potency,[5],inactive
same,Potency,[6],inactive
same,Potency,[7],inactive
same,Potency,[8],inactive
N#Cc1ccc(-c2cnc3[nH]cc(NC(=O)c4cccnc4)c3c2)cc1,activation,[1],-4.46%
same,Potency,[2],3.57 µM (active)
same,Potency,[3],1.59 µM (active)
same,Potency,[4],inactive
same,Potency,[5],3.16 µM (active)
same,Potency,[6],2.83 µM (active)
same,Potency,[7],inactive
same,Potency,[8],12.7 µM (active)
NCCCCN(Cc1nc2ccccc2[nH]1)[C@H]1CCCc2cccnc21,activation,[1],1.43%
same,Potency,[2],inactive
same,Potency,[3],inactive
same,Potency,[4],inactive
same,Potency,[9],inactive
same,Potency,[6],inactive
same,Potency,[7],inactive
same,Potency,[8],inactive
COc1ccc(CC2NCCc3c2[nH]c2ccc(C)cc32)cc1OC (stereo not given),activation,[1],5.25%
same,Potency,[2],inactive
same,Potency,[3],inactive
same,Potency,[4],inactive
same,Potency,[5],inactive
same,Potency,[6],inactive
same,Potency,[7],inactive
same,Potency,[8],inactive
O=C1C[C@@H](c2ccc(O)cc2)Oc2cc(O)ccc21,activation,[1],4.3%
same,Potency,[2],inactive
same,Potency,[3],3.02 µM (active)
same,Potency,[4],inactive
same,Potency,[5],12.7 µM (active)
same,Potency,[6],inactive
same,Potency,[8],inactive
N[C@H]1Cc2ccccc2N(O)C1=O,activation,[1],13.7%
same,Potency,[2],inactive
same,Potency,[3],inactive
same,Potency,[4],inactive
same,Potency,[5],inactive
same,Potency,[6],inactive
same,Potency,[7],inactive
same,Potency,[8],inactive
CC1=NN(c2ccccc2)C(=O)C1,activation,[1],-3.42% and 10.7% and -17%
same,Potency,[2],12.6 µM (active)
same,Potency,[3],6.31 µM (active)
same,Potency,[4],0.794 µM (active)
same,Potency,[5],8.91 µM (active)
same,Potency,[8],1.42 µM (active)
same,viability,[10],112%
same,Potency,[11],inactive
same,Potency,[12],inactive
same,Potency,[13],inactive
same,Potency,[16],inactive
same,Potency,[14],inactive
same,Potency,[15],inactive
